Screening results deposited in PubChem by National Center for Advancing Translational Sciences (NCATS).
VP16 counter = Gal4-VP16 reporter inhibition counter-screen; Drosophila S2 Gal4-VP16 UAS-luciferase, luminescence, 20 h; Potency, µM (highest dose often 53.6 µM), for the others: at the top dose activity, negative = inhibition, usual class: inhibitors; 310,000 tested, 3.5% active; AID 2546;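 further: Gal4-VP16 expression switched on by copper sulfate through the metallothionein promoter; nearly all actives have a fitted effect of over 50% in size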
KinaseGlo FLuc = counter-screen: inhibitors of Kinase-Glo firefly luciferase; 200,000 tested, 0.28% active; Potency, µM (titrated, usually from 38.3 µM), without a hit: at the top dose activity change, negative = inhibition, actives largely listed as inhibitors; Kinase-Glo luciferase, ATP luminescence, 8 min; further: nearly all actives have a fitted effect of over 60% in size
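Luminescence was the read-out, taken after 8-minute incubation at ambient temperature. Luciferase turned over luciferin with 10 uM ATP in imidazole pH 7.2 buffer containing KCl, MgCl2, Tween 20 and BSA.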
RORgamma inh = blocks mouse ROR gamma transcriptional activity; P51450; Drosophila S2 Gal4-RORgamma UAS-luciferase reporter, 20 h; Potency, µM (doses to about 53.6 µM), for the others: at the top dose activity change, negative = inhibition, hits mostly inhibitors; 310,000 tested, 5.4% active; further: nearly all actives have a fitted effect of over 60% in size
Target sequence (P51450 whole entry, looked up, the tested form may be a part): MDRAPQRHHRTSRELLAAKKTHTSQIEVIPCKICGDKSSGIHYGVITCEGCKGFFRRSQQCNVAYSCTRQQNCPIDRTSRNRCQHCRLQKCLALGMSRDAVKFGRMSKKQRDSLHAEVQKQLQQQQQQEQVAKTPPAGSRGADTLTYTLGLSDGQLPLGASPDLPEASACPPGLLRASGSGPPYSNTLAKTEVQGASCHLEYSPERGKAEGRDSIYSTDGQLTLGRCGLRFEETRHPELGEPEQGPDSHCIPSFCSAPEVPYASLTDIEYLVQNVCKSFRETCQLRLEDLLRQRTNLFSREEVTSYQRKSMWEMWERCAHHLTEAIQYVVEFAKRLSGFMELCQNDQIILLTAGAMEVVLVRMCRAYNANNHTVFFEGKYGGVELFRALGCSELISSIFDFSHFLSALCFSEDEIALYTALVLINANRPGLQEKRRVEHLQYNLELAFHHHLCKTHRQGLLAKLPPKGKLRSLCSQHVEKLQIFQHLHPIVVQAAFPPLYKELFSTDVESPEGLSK
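Luciferase reporter read in Schneider cells carrying Gal4-RORγ (mouse) and UAS-Photinus luciferase; cells given compound 1 h before 700 uM copper sulfate induction, then incubated 20 h at ambient temperature.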
The depositor's hits bear a star; [ ] = another dose, or the depositor's remark. This is a sample that favours compounds with a hit; in the whole collection about 6.2% have one here. The call rests on the fitted dose curve; in most records, active means well fitted curve in the direction sought with a large enough effect; inconclusive means small, poorly fitted or top-dose-only effect, or another doubt; inactive means no such curve, though single readings can be large; an effect the other way counts as inactive or inconclusive. On the % scale 0 is the no-effect control and ±100 the full control effect; potency means the concentration at half of the fitted maximal effect.

COc1ccc(CCNC(=O)C2CCN(S(=O)(=O)N3CCC(C)CC3)CC2)cc1OC was read as VP16 counter -5% and RORgamma inh -1%.
CCn1ccnc1CNC(=O)C1CCC(=O)N(Cc2ccccc2F)C1 (stereo not drawn) was read as VP16 counter -2% and RORgamma inh -20%.
CC1=CC(C)(C)N2C(=O)C(=O)c3cc(OC(=O)c4ccco4)cc1c32 was read as VP16 counter 11%, KinaseGlo FLuc -4% and RORgamma inh 34%.
Screening C=CCn1c(N)cc(=O)nc1SC(CC)C(=O)Nc1ccc(C(C)=O)cc1 (stereo not drawn) returned VP16 counter -4% and RORgamma inh 7%.
For COc1ccc(N2C(=O)[C@@H]3[C@H](C2=O)[C@H]2C=CC=NN2[C@@H]3C(=O)Nc2ccc(Cl)cc2)cc1 the results were VP16 counter inconclusive and RORgamma inh 14µM*.
Screening c1ccc2c(C3=NNC(=NC4CC4)SC3)c[nH]c2c1 returned VP16 counter 10µM*, KinaseGlo FLuc -13% and RORgamma inh 10µM*.
CC1CCN(C(=S)NC(=O)c2ccco2)CC1 was read as VP16 counter 6.3µM* and RORgamma inh 4µM*.
CCOC(=O)c1ccccc1NC(=O)COc1ccccc1 was read as VP16 counter 1%, KinaseGlo FLuc 2% and RORgamma inh 1%.
`COc1cccc(C(=O)NC2CCN(CC(=O)Nc3c(C)cc(C)cc3C)CC2)c1` gave VP16 counter 13µM*, KinaseGlo FLuc 2% and RORgamma inh inconclusive.
`O=[N+]([O-])c1c(NCCCO)cc(SCc2ccco2)c2nonc12` gave VP16 counter inconclusive, KinaseGlo FLuc 0% and RORgamma inh inconclusive.
COC(=O)c1cc(=O)n2c(-c3ccc(OC)cc3)csc2n1 was read as VP16 counter -7%, KinaseGlo FLuc -1% and RORgamma inh -2%.
Screening CCN(CC)C(=O)c1[nH]cnc1C(=O)N[C@@H](CC(C)C)C(=O)OCc1ccccc1 returned VP16 counter -7% and RORgamma inh 2%.
Nc1nc2c(ncn2C2OC(CO)CC2O)c(=O)[nH]1 (stereo not drawn) was read as VP16 counter inconclusive, KinaseGlo FLuc -3% and RORgamma inh 20µM*.
For CC1CC2OC(=O)C3(C)CCCC(C)(C23)C1(O)CCc1ccoc1 (stereo not drawn) the results were VP16 counter -5% and RORgamma inh 3%.
`Cc1ccc(N2C(=O)C(Cl)=C(N3CCCCCC3)C2=O)c(C)c1` gave VP16 counter -18% and RORgamma inh 31%.
`CN(C)CCNCc1ccccc1OC1CCCC1` gave VP16 counter 3%, KinaseGlo FLuc -1% and RORgamma inh inconclusive.
For COc1ccccc1C(=O)Nc1nc2cc3c(cc2s1)OCO3 the results were VP16 counter -11% and RORgamma inh 6%.
`COc1ccc(/C=C2\N=C(SC)NC2=O)cc1` gave VP16 counter inconclusive, KinaseGlo FLuc -6% and RORgamma inh 13µM*.
`CCCn1c(-c2ccc(F)cc2)nc2c(NC3CCN(Cc4ccccc4)CC3)nc(C)nc21` gave VP16 counter -16%, KinaseGlo FLuc -8% and RORgamma inh inconclusive.
Screening Cc1nn(-c2ccccn2)c2nc(-c3cccs3)cc(C(=O)NCc3ccco3)c12 returned VP16 counter inconclusive, KinaseGlo FLuc 2% and RORgamma inh 14µM*.
Screening CCOC(=O)c1ccc(NC(=S)NCc2ccccc2)cc1 returned VP16 counter inconclusive and RORgamma inh 14µM*.
For Cc1ccc(C2=[N+]([O-])C3(CCCCC/C3=N\NC(N)=S)N(O)C2(C)C)o1 (stereo not drawn) the results were VP16 counter 2.2µM*, KinaseGlo FLuc -2% and RORgamma inh 1.6µM*.
COc1ccccc1NC(=O)/C(=N/OCc1ccc(C#N)cc1)C(C)=O was read as VP16 counter -2%, KinaseGlo FLuc -2% and RORgamma inh 7%.
O=C/C(=C\Nc1ccc(Cl)cn1)c1nc2cc(Cl)ccc2o1 was read as VP16 counter -3%, KinaseGlo FLuc 1% and RORgamma inh inconclusive.
For CC(C)(C)c1ccccc1NC(=S)NCc1ccccc1 the results were VP16 counter inconclusive, KinaseGlo FLuc -2% and RORgamma inh 6%.
